According to PubChem BioAssay AID504408 (Broad Institute, 2011):
About 5,200 (1.7%) of roughly 300,000 compounds were called active.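 Rule for the calls: active = mean replicate activation of at least 50% with a set share of replicates each reaching 50%; inconclusive = only one of those two conditions met; inactive = mean below 50% and too few replicates reaching it.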 The list comes from a sample in which actives are over-represented; it also holds similar structures and randomly drawn compounds.

Assay: HSF-1 activators, primary screen, NIH3T3-HGL cells, MG132 stress, luminescence, single point (AID 504408);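 note: 0% = median of the neutral control wells and 100% = twice that signal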
Details: NIH3T3-HGL HSF-1 luciferase reporter, MG132, 8 h; at 9 µM; hits give high values; 100% = twice DMSO control signal

Structure (SMILES) | activation
Cc1ccccc1N1CC(C(=O)Nc2ccc(S(=O)(=O)N3CCCC3)cc2)CC1=O (configuration not stated) | 9.12% (inactive)
CCOc1ccc(C(=O)CCC(=O)NC2=NCCS2)cc1 | 12.7% (inactive)
O=C(CCC(=O)c1cccs1)Nc1nc2ccccc2s1 | 10.8% (inactive)
COc1ccc(S(=O)(=O)N2CCOC23CCN(S(=O)(=O)c2ccc([N+](=O)[O-])cc2)CC3)cc1 | 0.627% (inactive)
CC(=O)NC(Cc1c[nH]c2ccccc12)C(=O)O (configuration not stated) | 56% (active)
CC(=O)c1sc(N/N=C\c2ccc(C)cc2)nc1C | 38.3% (inactive)
N#C/C(=C(/O)COC(=O)COc1ccc(Cl)cc1)c1nc2ccccc2[nH]1 | 25.2% (inactive)
Cc1ccc(SCCC(=O)OCC(=O)Nc2ncc(Cl)cc2Cl)cc1 | 1.1% (inactive)
O=C(CCN1C(=O)C2CCCCC2C1=O)Nc1ccc(OC(F)F)cc1 (configuration not stated) | 20.6% (inactive)
CC1CCN(c2ccc(-c3ccc(NC(=O)c4ccco4)cc3)nn2)CC1 | -39.2% (inactive)
CCOC(=O)c1c(Cc2ccc(Cl)cc2)c[nH]c1C | 87.7% (active)
O=C(c1cc(-c2ccc(Cl)s2)nc2ccccc12)N1CCOCC1 | 0.352% (inactive)
COc1ccccc1NC(=O)Nc1nc(CC(=O)Nc2ccccc2F)cs1 | 23.4% (inactive)
CC(=O)Nc1ccc(N2C(=O)C3C4CC(=O)C(c5ccccc54)C3C2=O)cc1 (configuration not stated) | 63.1% (active)
CCC1Nc2ncnc(N3CCN(c4ccccc4)CC3)c2N(Cc2ccc(Cl)cc2)C1=O (configuration not stated) | 22.3% (inactive)
Cc1nc(-c2ccc(F)cc2)c(CC(=O)Nc2cccc(S(=O)(=O)N3CCOCC3)c2)s1 | 4.29% (inactive)
CCCCCN(C(=O)CCC(=O)OCCOc1ccc(OC)cc1)c1c(N)n(CCCC)c(=O)[nH]c1=O | 2.74% (inactive)
COc1ccc(C(=O)c2c3ccc([N+](=O)[O-])cc3[n+]([O-])n2CCCN)cc1 | 11.6% (inactive)
COc1ccc(C(=O)NC(C)CCc2ccccc2)c(OC)c1 (configuration not stated) | 15.4% (inactive)
CCOc1ccc(CCNC(=O)COC(=O)c2ccc(F)c(S(=O)(=O)N3CCOCC3)c2)cc1OCC | -9.54% (inactive)
COc1ccc(N2CCN(C(=O)/C(C#N)=C/c3ccccc3)CC2)cc1 | -4.53% (inactive)
COc1ccc(/C=C(\C#N)c2c[nH]c3ccccc23)cc1 | 69.3% (active)
O=C(NCCCNc1ccc([N+](=O)[O-])cc1Cl)c1ccccc1F | -9.78% (inactive)

Structure (SMILES) | activation
COc1ccc(C2NC(=O)c3ccccc3N2)cc1 (configuration not stated) | 73.7% (active)
CC1CCN(C(=O)c2cccc(S(=O)(=O)N3CCCc4ccccc43)c2)CC1 | 9.01% (inactive)
O=C(NC1CCCC1)c1cc(-c2ccccc2)on1 | 61.2% (active)
CN(C)CCCN(C(=O)c1ccc(S(=O)(=O)N2CCCCCC2)cc1)c1nc2cc3c(cc2s1)OCCO3 | -46.2% (inactive)
Cc1cccc(C)c1OCC(=O)NC(Cc1c[nH]c2ccccc12)C(=O)O (configuration not stated) | 0.58% (inactive)
Cc1ccccc1NC(=O)N1CCCC1C(=O)NCc1ccccc1 (configuration not stated) | -14.4% (inactive)
C=CCOc1ccc(/C=C/C(=O)OCC(=O)NCC2CCCO2)cc1 (configuration not stated) | -21.7% (inactive)
CCOc1ncccc1C(=O)NNC(=O)c1cccc(S(=O)(=O)Nc2ccccc2OC)c1 | -1.67% (inactive)
COc1cc2c(cc1OC)C(C)N(S(=O)(=O)c1cnc(Cl)c(Cl)c1)CC2 (configuration not stated) | 227% (active)
Cc1ccc(S(=O)(=O)NCCC(=O)NNC(=O)C2COc3ccccc3O2)cc1 (configuration not stated) | 5.45% (inactive)
COc1ccc(CNC(=O)CNC(=O)c2sc3ccccc3c2Cl)cc1OC | 5.99% (inactive)
O=C(NCCc1c[nH]c2ccccc12)c1cccc(Br)c1 | 7.52% (inactive)
COc1ccc(OCCCC(=O)OC(C)C(=O)Nc2ccccc2[N+](=O)[O-])cc1 (configuration not stated) | 10.9% (inactive)
COc1ccc2[nH]c(=O)c(-c3noc(-c4ccc(F)cc4)n3)cc2c1 | 25.7% (inactive)
O=C(Nc1c(Br)cc2c(c1Br)Cc1ccccc1-2)C(F)(F)F | -5.38% (inactive)
COc1ccc(-c2nc3ccccc3c(=O)n2CCc2ccc(O)cc2)cc1 | 29.5% (inactive)
Cc1nc(-c2ccccc2)sc1C(=O)/C=C/N(C)C | -1.43% (inactive)
Cc1cccc(C(C)C)c1NC(=O)COC(=O)C1CC(=O)N(Cc2ccccc2)C1 (configuration not stated) | 4.94% (inactive)
COc1ccc(/C=N/Nc2ccccc2C(=O)O)cc1 | 12.9% (inactive)
CN(CC(=O)Nc1cccc(F)c1)C(=O)C1CC(=O)N(CCc2ccccc2)C1 (configuration not stated) | -1.17% (inactive)
Cc1nn(C)cc1C(=O)c1ccccc1 | 5.22% (inactive)
CCOC(=O)/C(C#N)=C/c1ccc(N2CCCCC2)cc1 | 54.1% (active)
CCOC(=O)C1=C(CN2CCc3ccccc32)NC(=O)NC1c1ccc(Cl)cc1 (configuration not stated) | 58.6% (active)

Structure (SMILES) | activation
Cc1ccc(C)c(C(C)NC(=O)C2CCCO2)c1 (configuration not stated) | 2.29% (inactive)
N#Cc1ccc(-c2ccc(F)cc2)nc1Sc1ccccc1 | -14.9% (inactive)
O=C(OCCOCn1cc(Br)c(=O)[nH]c1=O)c1ccccc1 | -0.69% (inactive)
O=C1CCCC(O)=C1C=NCCc1ccccc1 | 21% (inactive)
CCc1cccc(C)c1NS(=O)(=O)c1cc(Br)cnc1N | 0.695% (inactive)
O=C(Nc1cccc([N+](=O)[O-])c1)Nc1ccc(Cl)cn1 | -5.81% (inactive)
CCN(CC(=O)Nc1c(F)cccc1F)C(=O)C1CCC1 | -4.88% (inactive)
CC1CCN(C(=S)c2ccc(-c3ccc(Cl)cc3Cl)o2)CC1 | 52% (active)
COc1cccc(N2CC(NS(=O)(=O)c3ccc(Cl)cc3)CC2=O)c1 (configuration not stated) | 11.2% (inactive)
Cc1ccc2nnn(Cc3cccc(C(C)(C)C)c3O)c2c1 | 59.9% (active)
O=[N+]([O-])c1ncc(Br)cc1Nc1ccccc1 | -4.85% (inactive)
O=[N+]([O-])c1cc(Br)c(O)c(/C=N/Nc2nc3ccccc3s2)c1 | 57.3% (active)
COc1ccc(Cc2nnc(SCC(=O)Nc3ccc(C)c(Cl)c3)[nH]c2=O)cc1 | -4.89% (inactive)
CCn1c(COc2ccccc2)nnc1SCC(=O)NCc1ccco1 | -12.7% (inactive)
Cc1cc(=O)[nH]c(SCC(=O)Nc2ccc(Br)cc2)n1 | 2.91% (inactive)
Cc1ccc(-c2csc(NC(=O)Cn3[nH]c(=O)c4ccccc4c3=O)n2)cc1 | -17.7% (inactive)
CCc1cccc(C)c1NC(=O)COC(=O)CC1CCCC1 | 4.54% (inactive)
CSCCC(NC(=O)COc1ccccc1)C(=O)OCCOc1ccc(F)cc1 (configuration not stated) | -8.89% (inactive)
Cc1cccc(Oc2c([N+](=O)[O-])c(=O)n(C)c3ccccc23)c1 | 110% (active)
COc1cc(OC)cc(C(=O)NNC(=O)CNC(=O)c2ccc(Br)o2)c1 | 12% (inactive)
COc1ccc(NC(=O)CN(C)C(=O)/C=C/c2cn(Cc3ccccc3)nc2-c2cccnc2)cc1 | 1.78% (inactive)
CC(/C=N/NC(=O)c1ccncc1)=C\c1ccco1 | 27.6% (inactive)
CC(C)(C)S(=O)(=O)c1ccccc1-c1noc(-c2ccccc2)c1C(N)=O | -2.64% (inactive)

Structure (SMILES) | activation
CCC(=O)NC(=Nc1nc2ccccc2s1)NC(=O)CC | 60.3% (active)
CCOc1ccc(CCNC(=O)COC(=O)CCS(=O)(=O)c2ccc(C)cc2)cc1OCC | 1.98% (inactive)
COc1ccc(NC(=O)CN(C)C(=O)Cc2coc3cc(C)c(C)cc23)cc1 | -0.425% (inactive)
COc1cc(C(=O)N(C)Cc2cccc(OC)c2OC)ccc1OCC(=O)Nc1cccc(C(F)(F)F)c1 | -3.36% (inactive)
CCN(CC(=O)Nc1cccc(S(=O)(=O)N2CCCCC2)c1)Cc1ccccc1 | 0.93% (inactive)
CC(Oc1ccc(F)cc1)C(=O)Nc1ccccc1C(=O)NC1CC1 (configuration not stated) | 6.2% (inactive)
COc1ccc(C(=NN)c2ccc(OC)cc2)cc1 | 29.3% (inactive)
CC(=O)c1c(C)[nH]c(C(=O)COC(=O)CCOc2ccc(C)cc2)c1C | -0.193% (inactive)
COC(=O)c1c(NC(=O)CSc2nncs2)sc2c1CCCCC2 | 17.2% (inactive)
O=C(c1ccc(F)cc1)N1CCC(C(=O)N2CCN(S(=O)(=O)c3ccccc3Br)CC2)CC1 | -3.27% (inactive)
Cc1cc(C)c(-c2c(O)c3ccccc3n(C)c2=O)c(C)c1 | -9.47% (inactive)
COc1ccc(C2=NN(C(=O)CCC(=O)O)C(c3cccs3)C2)cc1OC (configuration not stated) | -7.93% (inactive)
COc1ccc(/C=C/C(=O)c2ccc(NS(=O)(=O)c3ccc(C)cc3)cc2)cc1O | 200% (active)
COc1ccc(C(=O)Nc2ccnn2C2CCN(Cc3ccncc3)CC2)cc1 | 0.31% (inactive)
CCCCn1c(N)c(N(CCOC)C(=O)c2cccc(OCc3ccccc3)c2)c(=O)[nH]c1=O | -6.35% (inactive)
O=C(NCCC1CCCCN1S(=O)(=O)c1cccs1)C(=O)Nc1ccc(F)cc1F (configuration not stated) | -7.29% (inactive)
COc1ccc(-c2csc(Nc3ccccn3)n2)cc1 | 57.4% (active)
COc1ccc2c(c1OC)C(=O)OC2Nc1nc(-c2ccccc2)cs1 (configuration not stated) | 139% (active)
CCCNC(=O)c1ccc(Cl)c(Cl)c1 | 8.76% (inactive)
O=C1[C@H]2[C@@H](c3ccc(F)cc3)N3C(=O)N(c4ccc(C(F)(F)F)cc4)C(=O)[C@@]3(Cc3ccccc3)[C@H]2C(=O)N1C1CCCCC1 | -4.57% (inactive)
Nc1cccnc1Sc1ccccc1 | 7.53% (inactive)
Cc1n[nH]c(=O)c2c(NC(=O)COC(=O)c3ncc(Cl)c(Cl)c3Cl)oc(C)c12 | -1.88% (inactive)
Cc1cccc(NC(=O)c2cc([N+](=O)[O-])ccc2N2CCN(C)CC2)c1 | 13.9% (inactive)
